Screening data: PubChem BioAssay, National Center for Advancing Translational Sciences (NCATS)
The sample as a whole holds a higher share of hits than the screen did.
GLA inh pH 4.5 = inhibitors of human alpha-galactosidase A at pH 4.5; P06280; purified enzyme, 4-MU-alpha-Gal fluorescence, pH 4.5; activity change, negative = inhibition, % at 105 µM; 230,000 tested, under 10 active
GLA spleen mod = inhibitors or activators of human alpha-galactosidase in spleen homogenate; 240,000 compounds, 0.008% hits; AID 2107; human spleen homogenate, 4MU-alpha-Gal fluorescence, 40 min; Potency, µM (doses to about 80 µM), most hits filed as inhibitors; P06280
Target sequence (P06280 32-429 limits assumed): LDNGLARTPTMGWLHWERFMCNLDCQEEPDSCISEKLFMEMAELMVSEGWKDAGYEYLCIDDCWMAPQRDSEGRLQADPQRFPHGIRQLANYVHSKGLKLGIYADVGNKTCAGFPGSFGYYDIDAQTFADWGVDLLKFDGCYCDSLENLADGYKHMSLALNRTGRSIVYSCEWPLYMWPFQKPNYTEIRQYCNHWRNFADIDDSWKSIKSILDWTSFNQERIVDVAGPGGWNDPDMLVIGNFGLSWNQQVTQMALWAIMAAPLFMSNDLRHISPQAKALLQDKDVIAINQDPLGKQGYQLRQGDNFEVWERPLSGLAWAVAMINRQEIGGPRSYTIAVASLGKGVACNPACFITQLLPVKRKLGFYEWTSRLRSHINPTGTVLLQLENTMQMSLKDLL
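Human spleen homogenate (1 ug) was the enzyme source, with 4-methylumbelliferyl-alpha-D-galactopyranoside (1 mM final) in pH 5.0 citrate buffer with 0.01% Tween-20. Compounds were titrated; after 40 min at 37C, NaOH/glycine stop, 4-MU fluorescence read; AC50 from Hill fits.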
aGlu spleen mod = inhibitors or activators of human alpha-glucosidase in spleen homogenate. 240,000 compounds, 0.006% hits. human spleen homogenate, 4-MU-alpha-glucoside fluorescence. Potency, µM (top dose mostly 79.9 µM), usual class: inhibitors. P10253
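AC50 values come from Hill-equation fits of concentration-response data, normalized to no-enzyme and full-activity controls. Enzyme source: 1 ug human spleen homogenate; 1 mM fluorogenic 4-MU glucoside, pH 5.0 citrate buffer, 37 C, 40 min.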
GAA glycogen mod = alters human alpha-glucosidase cleavage of glycogen; P10253; recombinant GAA, glycogen substrate, Amplex Red glucose oxidase fluorescence; Potency, µM (top dose mostly 76.4 µM), actives largely listed as inhibitors; 300,000 compounds, 0.38% hits;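 note: the screen sought inhibitors and activators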
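Recombinant human enzyme (4 nM); glycogen substrate; 37 C, 40 min, pH 5.0. Readout: coupled glucose oxidase/Amplex Red fluorescence.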
GAA inhib = blocks human lysosomal alpha-glucosidase. purified human GAA, 4-MU-alpha-glucoside fluorescence. Potency, µM (highest dose often 76.9 µM), usual class: inhibitors. 200,000 compounds, 0.005% hits. AID 1466
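qHTS format, compound range up to 77 uM. Human lysosomal enzyme at 4 nM, 400 uM 4-MU glucoside substrate, pH 5.0, 20 min room temperature; fluorescence after alkaline stop gives activity normalized to controls.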
Hits are given with their value; 0 = inactive; ? = inconclusive; - = no result shown; [ ] = another dose, or the depositor's remark. Calls come from the whole dose curve; as a rule, active = well fitted curve in the direction sought with a large enough effect; inconclusive = small, poorly fitted or top-dose-only effect, or another doubt; inactive = no such curve, though single readings can be large; an effect the other way counts as inactive or inconclusive.

SMILES	GLA inh pH 4.5	GLA spleen mod	aGlu spleen mod	GAA glycogen mod	GAA inhib
CC(C)C/C(O)=C/c1nc2cc(Cl)ccc2oc1=O	0	0	0	?	0
CC(C)C[C@H](NC(=O)[C@H](CC(C)C)NC(=O)[C@H](Cc1ccc(O)cc1)NC(=O)CNC(=O)[C@H](C)NC(=O)[C@H](CO)NC(=O)[C@H](CC(N)=O)NC(=O)[C@H](CC(C)C)NC(=O)[C@@H](NC(=O)[C@H](Cc1c[nH]c2ccccc12)NC(=O)CN)[C@@H](C)O)C(=O)NCC(=O)N1CCC[C@H]1C(=O)N1CCC[C@H]1C(=O)N1CCC[C@H]1C(=O)NCC(=O)N[C@@H](Cc1ccccc1)C(=O)N[C@@H](CO)C(=O)N1CCC[C@H]1C(=O)N[C@@H](Cc1ccccc1)C(=O)N[C@@H](CCCNC(=N)N)C(N)=O	-	0	0	-	-
COc1ccc(N2CCN(Cc3nc(N)nc(Nc4ccccc4OC)n3)CC2)cc1	0	0	0	40µM	0
O=S(=O)(Nc1cc(O)cc2cccnc12)c1ccc(Br)s1	-	0	0	-	-
COc1cccc(/C=N/c2oc(-c3ccccc3)cc2C#N)c1O	0	0	0	28µM	0
O=C(/C=C/c1ccc(I)cc1)c1ccc(B(O)O)cc1	-	0	0	-	-
Nc1n[nH]c2cccc(Cl)c12	0	0	0	?	0
O=C(Cc1ccc(Br)cc1)N1CCN(c2ccccc2O)CC1	0	0	0	14µM	0
Cc1ccc(NC(=S)N/N=C/c2c(C)[nH]c3ccccc23)cc1	0	0	0	28µM	0
O=C(O)COc1ccc2ccccc2c1	-	0	0	-	-
COc1ccc2[nH]c(C(=O)O)c(NS(=O)(=O)c3ccc(OC)c(OC)c3)c2c1	0	0	0	4µM	0
Oc1ccc(Nc2nc(-c3ccc(O)cc3)cs2)cc1	0	0	0	25µM	0
Cc1c(N/C=C/C(=O)c2ccc(Cl)cc2)c(=O)n(-c2ccccc2)n1C	0	0	0	14µM	0
Nc1n[nH]c2ccccc12	0	0	0	3.5µM	0
CCCCCCCCCCCCCCCCOC[C@H](COP(=O)([O-])OCC[N+](C)(C)C)OC(=O)CCCCCCCC(=O)O	-	0	0	-	-
c1ccc(-c2nc3ccccn3c2NC2CCCC2)nc1	0	0	0	11µM	0
C=C(C)C(=O)OCCOCC	-	0	0	-	-
CC#CCN1c2ccccc2[C@]23C[C@@H](C(=O)OC)N(S(=O)(=O)c4cccs4)C2=NC(C(=O)OC)=C(C(=O)OC)[C@H]13	0	0[17.5 µM]	0[17.4 µM]	-	-
C/C=C/c1cc(CN2CCN(c3ccc(OC)cc3)CC2)c(O)c(OC)c1	0	0	0	14µM	0
CCc1nnc(N/N=C/c2c(C)[nH]c3ccccc23)n1N	0	0	0	7.9µM	0
Cc1ccc(-c2nc3ncccn3c2NC2CCCCC2)o1	0	0	0	28µM	0
C(=N\Nc1nc2ccccc2[nH]1)/c1cccc2cccnc12	0	0	0	35µM	0
COc1ccc(S(=O)(=O)N2CCC(C(=O)Nc3ccc(Oc4ccccc4)cc3)CC2)cc1OC	-	-	-	11.2µM	-
COC(=O)C[C@@H]1O[C@H]1[C@H](C)[C@@H](OC)C(C)C	-	0[17.5 µM]	0[17.4 µM]	-	-
Nc1[nH]ncc1C(=O)Nc1cccc(C(F)(F)F)c1	0	0	0	11µM	?
SMILES	GLA inh pH 4.5	GLA spleen mod	aGlu spleen mod	GAA glycogen mod	GAA inhib
CCOCC	-	0	0	-	-
CNNC(=S)Nc1cccc(C(F)(F)F)c1	0	0	0	0	0
Cc1cc(S(=O)(=O)Nc2ccc(C(=O)N3CCN(c4ccccc4O)CC3)cc2)ccc1F	-	-	-	0	-
O=C(Cn1c(=O)n(Cc2ccccc2)c(=O)c2sc3ccccc3c21)Nc1ccccc1	-	-	-	7.9µM	-
C/C(=N\Nc1ccc(C(=O)O)cc1)c1ccc2c(c1)Nc1ccccc1S2	0	0	0	11µM	-
Cc1cccc(C)c1N1C(=O)CC(N(O)c2ccccc2)C1=O (centres undefined)	0	0	0	32µM	0
Cc1cccc(C)c1Nc1c(-c2ccsc2)nc2cccc(C)n12	-	-	-	0	-
Cc1ccc(N)c(Cl)c1	-	0	0	-	-
CCc1cc(-c2n[nH]c(C)c2-c2nc3ccccc3n2C)c(O)c(CN2CCN(C)CC2)c1O	0	0	0	8.9µM	0
O=C1CC(N2CCN(c3ccccc3O)CC2)C(=O)N1Cc1ccccc1 (centres undefined)	0	0	0	3.1µM	0
Nc1nc(-c2nn(Cc3ccccc3F)c3ncccc23)ncc1C1CC1	-	0	0	-	-
O=C1Cc2cc(S(=O)(=O)N3CCN(c4ccccc4)CC3)ccc2N1	-	-	-	2.6µM	-
CSCC[C@H](NC(=O)CN)C(=O)N[C@@H](CC(=O)O)C(=O)N[C@@H](CO)C(=O)N[C@@H](CC(C)C)C(=O)N[C@@H](C)C(=O)N[C@@H](Cc1ccccc1)C(=O)N[C@@H](CO)C(=O)NCC(=O)NCC(=O)N[C@@H](CC(C)C)C(N)=O	-	0	0	-	-
N#CC1=C(SCC(=O)NC2CC2)NC(=O)C(C#N)C12CCCCC2 (centres undefined)	0	0	0	25µM	0
CC1(C)Cc2c(c(-c3ccccc3)nc3[nH][nH]c(=O)c23)CO1	0	0	0	5µM	0
O=C(O)COc1ccc(/C=N/n2c(COc3ccccc3)nc3ccccc3c2=O)cc1	0	0	0	0	0
CCC(=O)NNc1nc2c(Cl)cccc2s1	0	0	0	6.3µM	0
Cc1ccc2[nH]c(=O)c(-c3nc4cc(C)ccn4c3NCc3ccco3)cc2c1	0	0	0	9.92µM	?
Nc1ncnc2c1ncn2[C@@H]1O[C@H](COP(=O)(O)OP(=O)(O)CP(=O)(O)O)[C@@H](O)[C@H]1O	-	0	0	-	-
CN1CCc2cccc3c2[C@@H]1Cc1ccc(O)c(O)c1-3	0	0	0	3.5µM	?
CCOc1ccccc1N1C(=O)CC(N(O)c2ccccc2)C1=O (centres undefined)	0	0	0	0	0
CSc1ccc(-c2nc3cccc(C)n3c2Nc2ccc(Cl)cc2)cc1	-	-	-	5.62µM	-
CC[C@H]1[C@@H]2C=C[C@@H]3[C@H]4C/C=C\C(=O)NCCC[C@@H]5NC(=O)C(=C5O)C(=O)CC[C@@H]4C[C@@H]3[C@H]2C[C@H]1C	-	0	0	-	-
